# Reference: PubChem BioAssay (NCATS)
# “And” between values parts separate entries of the source, which are not always exact repeats. Equal entries are not always repeated. Inconclusive results are not listed. Where a call stands in place of a potency, no number is given. Values without a mark were called inactive. The source made the active and inactive calls. Unless noted, calls follow the shape of the dose curve; as a rule, active = well fitted curve in the direction sought with a large enough effect; inconclusive = small, poorly fitted or top-dose-only effect, or another doubt; inactive = no such curve, though single readings can be large; an effect the other way counts as inactive or inconclusive.
# Columns and labels:
# [1] = target: Calcium and integrin-binding protein 1 (Homo sapiens) (UniProt Q99828); test: Primary qHTS for Identification of Calcium Integrin Binding Protein 1 (CIB1) Competitor (AID 1508620);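 also: GST tagged CIB1 binding a fluorescein labelled alphaIIb integrin peptide tracer; top concentration of the series differs between compounds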
# Outline: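 CIB1-GST (1 uM final) and compound incubated 15 min at room temperature before adding FITC-alphaIIb peptide tracer (100 nM final). Competition for binding read by fluorescence polarization (ex 480, em 540) after another 15 min at room temperature.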
# [2] = Primary qHTS for inhibitors of nuclear receptor binding SET domain protein 2 (NSD2) in an isogenic RCH-ACV NSD2 p.E1099K mutant (9B) (AID 1645876); also: nearly all actives have a fitted effect of over 70% in size; also: potency is read from the fitted curve at half-maximal effect
# [3] = target: N-terminal Xaa-Pro-Lys N-methyltransferase 1 (Homo sapiens) (UniProt Q9BV86); test: Confirmatory qHTS for Inhibitors of N-terminal methyltransferase 1 (NTMT1): MTaseGlo Assay (AID 1645874); also: nearly all actives have a fitted effect of over 65% in size; also: potency is read from the fitted curve at half-maximal effect;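 as to activity change, negative = inhibition: luminescence from SAH made as NTMT1 methylates SPKRIA peptide using SAM; series mostly up to about 100 µM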
# Outline: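 Compounds are incubated with 125 nM NTMT1 and 100 uM SAM for 15 min before the SPKRIA peptide (1 uM) starts a 30 min room-temperature methylation. SAH is measured by coupled luciferase luminescence and curves fitted to a Hill equation.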
# [4] = target: Cytochrome P450 2C9 (Homo sapiens) (UniProt P11712); test: Cytochrome P450 family 2 subfamily C member 9 (CYP2C9) small molecule antagonists: luciferase biochemical (cell-free) qHTS assay (AID 1645842; active = well fitted curve in the direction sought with a large enough effect in the repeat runs; an effect the other way counts as inactive or inconclusive; also: nearly all actives have a fitted effect of over 55% in size; also: potency is read from the fitted curve at half-maximal effect; as to activity change, negative = inhibition: series mostly up to about 57 µM)
# Outline: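 Luminescence, after 20 min with luciferin detection reagent, reflected CYP2C9 turnover during a 1 h NADPH-driven reaction at 37C. Enzyme-substrate mix contained 0.4% bovine serum albumin and was preincubated with compound 10 min at room temperature.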
# [5] = target: Papain (Carica papaya) (UniProt P00784); test: Primary qHTS assay for inhibitors of the protease papain (AID 1645873);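 also: papain turnover of Z-FR-AMC read as the AMC fluorescence gain over 10 min; series mostly up to about 50 µM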
# Papain (Carica papaya), sequence (P00784 whole entry, looked up): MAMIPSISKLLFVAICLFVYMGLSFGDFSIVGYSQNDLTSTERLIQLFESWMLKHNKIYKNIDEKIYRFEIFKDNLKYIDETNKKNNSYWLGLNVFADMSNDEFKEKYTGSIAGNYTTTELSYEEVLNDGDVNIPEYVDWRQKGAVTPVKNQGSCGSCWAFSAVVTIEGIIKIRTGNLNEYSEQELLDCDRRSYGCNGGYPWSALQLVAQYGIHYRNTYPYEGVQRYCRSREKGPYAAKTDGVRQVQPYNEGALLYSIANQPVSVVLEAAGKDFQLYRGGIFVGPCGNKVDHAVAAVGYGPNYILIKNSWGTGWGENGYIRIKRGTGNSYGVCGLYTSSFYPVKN
# Cytochrome P450 2C9 (Homo sapiens), sequence (P11712 whole entry, looked up): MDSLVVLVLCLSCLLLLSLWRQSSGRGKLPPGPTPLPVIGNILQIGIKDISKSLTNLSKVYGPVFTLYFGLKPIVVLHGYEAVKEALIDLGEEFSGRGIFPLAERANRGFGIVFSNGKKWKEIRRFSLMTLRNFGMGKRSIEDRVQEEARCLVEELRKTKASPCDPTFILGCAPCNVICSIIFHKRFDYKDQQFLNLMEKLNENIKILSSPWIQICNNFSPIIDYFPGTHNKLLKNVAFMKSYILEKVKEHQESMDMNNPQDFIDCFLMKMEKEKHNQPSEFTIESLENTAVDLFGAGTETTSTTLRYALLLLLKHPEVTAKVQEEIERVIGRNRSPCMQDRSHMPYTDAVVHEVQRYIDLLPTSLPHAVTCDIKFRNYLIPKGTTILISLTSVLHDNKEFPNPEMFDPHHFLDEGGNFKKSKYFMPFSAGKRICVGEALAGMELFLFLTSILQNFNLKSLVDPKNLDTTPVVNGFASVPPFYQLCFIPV
# Calcium and integrin-binding protein 1 (Homo sapiens), sequence (Q99828 whole entry, looked up): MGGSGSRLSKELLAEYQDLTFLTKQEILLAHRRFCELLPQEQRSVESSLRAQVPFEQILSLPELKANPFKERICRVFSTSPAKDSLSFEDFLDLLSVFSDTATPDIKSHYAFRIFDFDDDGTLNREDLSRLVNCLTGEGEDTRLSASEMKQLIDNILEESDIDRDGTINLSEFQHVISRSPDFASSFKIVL
# N-terminal Xaa-Pro-Lys N-methyltransferase 1 (Homo sapiens), sequence (Q9BV86 whole entry, looked up): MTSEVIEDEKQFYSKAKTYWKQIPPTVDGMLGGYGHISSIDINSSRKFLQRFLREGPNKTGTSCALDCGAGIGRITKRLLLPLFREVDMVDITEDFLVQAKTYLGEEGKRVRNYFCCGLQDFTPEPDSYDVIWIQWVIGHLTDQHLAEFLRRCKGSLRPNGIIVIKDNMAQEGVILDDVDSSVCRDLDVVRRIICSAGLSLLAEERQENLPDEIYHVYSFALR
smiles,measurement,setting,value
CCCOc1ccc(-c2nc(OC)c3ccccc3n2)cc1,Potency,[1],inactive
same,Potency,[2],inactive
CC1=CC(=O)C2(OC3OC(C)C(O)C(OC(=O)/C=C/c4ccccc4)C3O)C=COC(OC3OC(CO)C(O)C(O)C3O)C12 (centres undefined),Potency,[1],inactive
same,Potency,[2],inactive
C/C=C/c1ccc2oc(-c3ccc(O)c(OC)c3)c(C)c2c1,Potency,[1],inactive
same,Potency,[3],inactive
same,Potency,[2],14.5 µM (active)
C/C=C1\[C@H](O[C@@H]2O[C@H](CO)[C@@H](O)[C@H](O)[C@H]2O)OC=C(C(=O)OC)[C@H]1CC(=O)OC[C@H]1O[C@@H](OCCc2ccc(O)cc2)[C@H](O)[C@@H](O)[C@@H]1O,Potency,[1],inactive
same,Potency,[2],inactive
COc1cc([C@H]2c3cc(O)c(OC)cc3C[C@@H](CO[C@@H]3O[C@H](CO)[C@@H](O)[C@H](O)[C@H]3O)[C@@H]2CO)ccc1O,Potency,[1],inactive
same,Potency,[2],inactive
[N-]=[N+]=N[C@]1(CO)O[C@@H](n2ccc(=O)[nH]c2=O)[C@@H](O)[C@@H]1O,Potency,[1],inactive
same,Potency,[2],inactive
C[C@@H]([C@@H](O)c1ccc(O)cc1)N1CCC(O)(c2ccccc2)CC1,Potency,[1],inactive
same,Potency,[4],inactive
same,Potency,[2],inactive
Cc1cc2c(F)c(Oc3ncnn4cc(OCC(C)O)c(C)c34)ccc2[nH]1 (centres undefined),Potency,[1],inactive
same,Potency,[4],12 µM (active)
same,Potency,[2],4.09 µM (active)
Cc1cnc(Nc2ccc(F)cc2Cl)nc1-c1c[nH]c(C(=O)NC(CO)c2cccc(Cl)c2)c1 (centres undefined),Potency,[1],inactive
same,Potency,[3],inactive
same,Potency,[2],8.33 µM (active)
C=CC1(C)CC(OC(=O)/C(C)=C\COC(C)=O)C(C(=C)C(=O)O)C(O)C1C(=C)CO (centres undefined),Potency,[1],inactive
same,Potency,[2],inactive
C=C(C)C1Cc2cc(C(=O)OC3OC(CO)C(O)C(O)C3O)ccc2O1 (centres undefined),Potency,[1],inactive
same,Potency,[2],inactive
CC(C)(C)Nc1nc(Nc2ccc(C(N)=O)cc2)cc(N)c1C#N,Potency,[1],inactive
same,Potency,[4],3.38 µM (active)
same,Potency,[2],3.65 µM (active)
COC(=O)N(C)c1c(N)nc(-c2nn(Cc3ccccc3F)c3ncccc23)nc1N,Potency,[1],inactive
same,Potency,[4],23.9 µM (active)
same,Potency,[2],inactive
C=C(C(=O)O)C1CC2=C(C)CCCC2(C)C[C@@H]1O (some centres undefined),Potency,[1],inactive
same,Potency,[2],inactive
CC1=C(C(=O)O)/C(=C\CO[C@@H]2O[C@H](CO)[C@@H](O)[C@H](O)[C@H]2O)C(OC(=O)/C=C/c2ccc(O)cc2)C1 (some centres undefined),Potency,[1],inactive
same,Potency,[2],inactive
CC[C@]1(O)CC2CN(CCc3c([nH]c4ccccc34)[C@@](C(=O)OC)(c3cc4c(cc3OC)N(C)[C@H]3[C@@](O)(C(=O)OC)[C@H](OC(C)=O)[C@]5(CC)C=CCN6CC[C@]43[C@@H]65)C2)C1 (some centres undefined),Potency,[1],inactive
same,outcome,[5],inactive
same,Potency,[2],57.8 nM (active) and 417 nM (active)
C[C@@H]1O[C@@H](O[C@H]2[C@H](O)[C@@H](O[C@@H]3O[C@H](CO)[C@@H](O)[C@H](O[C@@H]4O[C@H](CO)[C@@H](O)[C@H](O)[C@H]4O)[C@H]3O)[C@H](O[C@H]3CC[C@@]4(C)C(=CC[C@@H]5C4CC[C@@]4(C)C5C[C@@H]5OC6(CC[C@@](C)(CO[C@@H]7O[C@H](CO)[C@@H](O)[C@H](O)[C@H]7O)O6)[C@@H](C)[C@@H]54)C3)O[C@@H]2CO)[C@H](O)[C@H](O)[C@H]1O (some centres undefined),"activity change, negative = inhibition",[1],-1.49% [at 12.4 µM]
same,"activity change, negative = viability loss",[2],-19.9% [at 9.23 µM]
CC1CCC23COC(=O)C2=CC(O)CC3C1(C)CCC1=CC(O)OC1=O (centres undefined),Potency,[1],inactive
same,Potency,[2],inactive
CNS(=O)(=O)c1ccccc1Nc1nc(Nc2ccc(N3CCN(C)CC3)cc2OC)ncc1Cl,Potency,[1],inactive
same,Potency,[4],3.38 µM (active)
same,Potency,[2],0.578 µM (active)
COc1ccc(C2(O)c3ccccc3NC(=O)C2O)cc1 (centres undefined),Potency,[1],inactive
same,Potency,[2],inactive
COC(=O)CC(O)C1OC(c2ccccc2)C(O)C1O (centres undefined),Potency,[1],inactive
same,Potency,[2],inactive
NC(=O)c1cccc(-c2cc(OC(=O)NC3CCCCC3)ccc2O)c1,Potency,[1],inactive
same,Potency,[3],inactive
O=C1NC(=O)C(c2cn3c4c(cccc24)CCC3)C1c1c[nH]c2ccccc12 (centres undefined),Potency,[1],inactive
same,Potency,[2],1.03 µM (active)
CC(Oc1cc(-n2cnc3ccc(CN4CCN(C)CC4)cc32)sc1C(N)=O)c1ccccc1C(F)(F)F (centres undefined),Potency,[1],inactive
same,Potency,[3],21.4 µM (active)
same,Potency,[2],0.578 µM (active)
CC(=O)C1=CCC2C3CCC4CC(O[C@@H]5O[C@H](CO)[C@@H](O[C@@H]6O[C@@H](C)[C@H](O)[C@@H](O)[C@H]6O)[C@H](O)[C@H]5O[C@@H]5O[C@H](CO)[C@@H](O)[C@H](O)[C@H]5O)CCC4(C)C3CCC12C (some centres undefined),Potency,[1],inactive
same,Potency,[2],inactive
